Reference: paper PMC4336329 (PLoS ONE, 2015)
Among all 310,000 compounds or so, about 14,000 (4.5%) showed an effect of 50% or more. Effects have a minus sign here. The entries come from a sample that favours strong results as a whole.

target: human ether-à-go-go-related gene (hERG) potassium channel (human, UniProt Q12809); experiment: primary screen, population patch clamp on CHO cells stably expressing hERG; higher = less effect of the substance
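Also: peak tail current of the secondary pulse compared with the same well before compound.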

Sequence of human ether-à-go-go-related gene (hERG) potassium channel (Q12809 whole entry, looked up): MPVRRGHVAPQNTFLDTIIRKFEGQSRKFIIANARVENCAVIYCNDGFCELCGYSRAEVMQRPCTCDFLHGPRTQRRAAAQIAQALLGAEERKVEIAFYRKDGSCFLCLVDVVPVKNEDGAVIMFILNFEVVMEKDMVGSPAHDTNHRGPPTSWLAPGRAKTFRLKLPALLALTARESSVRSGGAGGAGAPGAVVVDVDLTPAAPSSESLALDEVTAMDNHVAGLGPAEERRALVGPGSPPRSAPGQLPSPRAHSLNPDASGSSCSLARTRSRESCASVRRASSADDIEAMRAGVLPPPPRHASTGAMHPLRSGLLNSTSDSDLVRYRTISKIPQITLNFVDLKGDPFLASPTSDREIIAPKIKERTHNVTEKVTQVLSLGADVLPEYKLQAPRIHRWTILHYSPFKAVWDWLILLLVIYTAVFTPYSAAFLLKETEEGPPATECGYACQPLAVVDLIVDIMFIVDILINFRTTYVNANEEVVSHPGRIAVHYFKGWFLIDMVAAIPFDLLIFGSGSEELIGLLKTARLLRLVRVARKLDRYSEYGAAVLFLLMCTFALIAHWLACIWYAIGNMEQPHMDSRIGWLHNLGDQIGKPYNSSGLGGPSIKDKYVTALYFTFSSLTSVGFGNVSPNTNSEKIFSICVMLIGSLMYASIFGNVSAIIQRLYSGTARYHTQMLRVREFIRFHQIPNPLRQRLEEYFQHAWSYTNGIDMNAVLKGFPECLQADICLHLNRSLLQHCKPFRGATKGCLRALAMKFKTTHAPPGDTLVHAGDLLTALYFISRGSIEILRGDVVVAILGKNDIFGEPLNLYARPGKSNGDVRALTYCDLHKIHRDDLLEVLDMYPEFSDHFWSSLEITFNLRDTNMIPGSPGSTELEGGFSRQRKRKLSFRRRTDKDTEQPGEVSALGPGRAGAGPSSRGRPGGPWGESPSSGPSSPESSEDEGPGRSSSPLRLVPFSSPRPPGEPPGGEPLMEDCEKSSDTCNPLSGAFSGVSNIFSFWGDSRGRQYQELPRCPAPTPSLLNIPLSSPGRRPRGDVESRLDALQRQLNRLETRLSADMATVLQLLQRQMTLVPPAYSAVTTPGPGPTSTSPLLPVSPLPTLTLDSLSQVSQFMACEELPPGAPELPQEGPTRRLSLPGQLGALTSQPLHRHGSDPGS

Point of comparison: `Cc1ccc(C(=O)Nc2nnc(-c3ccc(C(C)(C)C)cc3)s2)cc1`, “hERG current change (%, negative = inhibition) at 10uM” value 4.81%. Against it:
- COc1ccc(NC(=O)Nc2ccccc2SC)cc1OC — higher, 6.08%
- Cc1ccc(C)c(N2CCN(C(=O)Cn3c(=O)[nH]c4ccsc4c3=O)CC2)c1 — lower, -4.12%
- CCCCCCN1CC(=O)N2[C@@H](Cc3c([nH]c4ccccc34)C2(C)C)C1=O — higher, 13.9%
- CCN(CC)CCCN1CC(=O)N2[C@@H](Cc3c([nH]c4ccccc34)C2(C)C)C1=O — lower, 1.24%
- CCCCN(CCCC)CCCN1CC(=O)N2[C@@H](Cc3c([nH]c4ccccc34)C2(C)C)C1=O — lower, -73.2%
- O=C(NCc1cccnc1)c1cc(-c2ccco2)on1 — higher, 8.02%
- CC(NC(=O)C1CCN(C(=O)[C@@H]2Cc3ccccc3CN2C(=O)OC(C)(C)C)CC1)c1ccccc1 (stereo partly shown) — higher, 14%
- O=C(NCC(=O)N(c1cnc2ccccc2c1)C(C(=O)NC1CCCC1)c1ccncc1)c1ccco1 (stereo not shown) — higher, 8.74%
- CC(C)(C)S(=O)(=O)c1nc2ccccc2s1 — higher, 6.74%
- CCCc1ccc2oc(C(=O)N3CCCC3)c(C)c2c1 — lower, -7.11%
- CCCc1ccc2oc(C(=O)N3CCC(O)CC3)c(C)c2c1 — lower, -12.2%
- CCCc1ccc2oc(C(=O)N3CCN(C4CCS(=O)(=O)C4)CC3)c(C)c2c1 (stereo not shown) — lower, -51.3%
- Oc1oc(-c2ccccc2)nc1C=NCc1ccncc1 — lower, -7.6%
- COc1ccc(S(=O)(=O)N[C@@H](Cc2ccccc2)C(=O)N2CC[C@@]3(O)CCCC[C@H]3C2)cc1 — lower, -14.9%
- CCCn1c(-c2cc(OC)c(OC)c(OC)c2)nc2c1c(=O)[nH]c(=O)n2Cc1ccccc1 — higher, 5.09%
- CCCn1c(-c2cccc([N+](=O)[O-])c2)nc2c1c(=O)[nH]c(=O)n2Cc1ccccc1 — lower, -66.4%
- CCCCn1c(=O)[nH]c(=O)c2c1nc(-c1ccc(OC(F)F)c(OC)c1)n2C — higher, 17.1%
- CCCn1c(=O)[nH]c(=O)c2c1nc(-c1ccc(OC(F)F)c(OC)c1)n2CCOC — lower, -50.5%
- COCCCn1c(-c2cccc(Cl)c2)nc2c1c(=O)[nH]c(=O)n2Cc1ccccc1 — lower, -0.77%
- CCCn1c(-c2cccc(F)c2)nc2c1c(=O)[nH]c(=O)n2Cc1ccccc1 — higher, 17.5%
- CCCn1c(=O)[nH]c(=O)c2c1nc(-c1ccc(OC)c(Br)c1)n2CCOC — lower, -20.1%
- COCCn1c(-c2ccc(C#N)cc2)nc2c1c(=O)[nH]c(=O)n2Cc1ccccc1 — lower, -33.9%
- COCCn1c(-c2cccc([N+](=O)[O-])c2)nc2c1c(=O)[nH]c(=O)n2Cc1ccccc1 — lower, -84.2%
- CS(=O)(=O)c1ccc2nc(NC(=O)c3ccc(Cn4cc(Br)cn4)o3)sc2c1 — lower, -27.1%
- CCc1c(C)[nH]c2c1C(=O)C(CN1CCOCC1)CC2.Cl (stereo not shown) — lower, -7.67%
- CCOc1cc(C(=O)O/N=C(\N)c2ccc([N+](=O)[O-])cc2)cc(OCC)c1OCC — lower, -16%
- CCOc1ccccc1N1C(=O)NC(=O)/C(=C/c2ccc3c4c(cccc24)CC3)C1=O — lower, 2.74%
- CSc1nsc(SC)c1NC(=O)OCCc1ccccn1 — lower, -6.18%
- CCC(c1nnnn1Cc1cccs1)N1CCN(c2nc3ccccc3s2)CC1 (stereo not shown) — lower, -56.1%
- c1ccc(CCn2nnnc2C(c2cccnc2)N2CCN(c3ccccc3)CC2)cc1 (stereo not shown) — lower, -47.6%
- CCC(c1nnnn1CCOC)N1CCN(c2nc3ccccc3s2)CC1 (stereo not shown) — lower, -34.7%
- COCCn1nnnc1C(CC(C)C)N1CCN(c2nc3ccccc3s2)CC1 (stereo not shown) — lower, -9.4%
- COCCn1nnnc1C(c1ccc(OC)c(OC)c1)N1CCN(c2nc3ccccc3s2)CC1 (stereo not shown) — lower, -56.3%
- COCCn1nnnc1C(c1cccs1)N1CCN(c2nc3ccccc3s2)CC1 (stereo not shown) — lower, -25.3%
- CC(C)CC(c1nnnn1Cc1cccs1)N1CCN(c2nc3ccccc3s2)CC1 (stereo not shown) — lower, 0.473%
- CCCC(c1nnnn1Cc1cccs1)N1CCN(c2nc3ccccc3s2)CC1 (stereo not shown) — lower, -22.4%
- COc1cc(C(c2nnnn2C(C)(C)C)N2CCN(c3nc4ccccc4s3)CC2)ccc1O (stereo not shown) — lower, -28.1%
- CCCC(c1nnnn1CCOC)N1CCN(c2nc3ccccc3s2)CC1 (stereo not shown) — lower, -66.2%
- c1ccc(CCn2nnnc2C(c2cccnc2)N2CCN(c3nc4ccccc4s3)CC2)cc1 (stereo not shown) — lower, -58.7%
- Oc1ccc(C(c2nnnn2CCc2ccccc2)N2CCN(c3nc4ccccc4s3)CC2)cc1 (stereo not shown) — higher, 9.25%
- Cc1ccc2nc(SC(C(=O)Nc3ccc(F)cc3)c3ccccc3)[nH]c2c1 (stereo not shown) — lower, -1.38%
- Cc1ccsc1/C=N/NC(=O)c1ccc2nc[nH]c2c1 — lower, -2.67%
